# Measurements as given in the supplement of paper PMC8728848.
# This excerpt belongs to a sample that is enriched for the strongest signals.
# B1: Protein L(A-C2) (Finegoldia magna), Q51912 (protein)
# chain: ADEPIDLEKLEEKRDKENVGNLPKFDNEVKDGSENPMAKYPDFDDEASTRFETENNEFEEKKVVSDNFFDQSEHPFVENKEETPETPETDSEEEVTIKANLIFANGSTQTAEFKGTFEKATSEAYAYADTLKKDNGEYTVDVADKGYTLNIKFAGKEKTPEEPKEEVTIKANLIYADGKTQTAEFKGTFEEATAEAYRYADALKKDNGEYTVDVADKGYTLNIKFAGKEKTPEEPKEEVTIKANLIYADGKTQTAEFKGTFEEATAEAYRYADLLAKENGKYTVDVADKGYTLNIKFAGKEKTPEEPKEEVTIKANLIYADGKTQTAEFKGTFAEATAEAYRYADLLAKENGKYTADLEDGGYTINIRFAGKKVDEKPEEKEQVTIKENIYFEDGTVQTATFKGTFAEATAEAYRYADLLSKEHGKYTADLEDGGYTINIRFAGKEEPEETPEKPEVQDGYASYEEAEAAAKEALKNDDVNKSYTIRQGADGRYYYVLSPVEAEEEKPEAQNGYATYEEAEAAAKKALENDPINKSYSIRQGADGRYYYVLSPVEAE
# Experiments:
# Assay in all cases: glycan array binding signal (z-score within array); higher = stronger binding
# Details in all cases: glycan notation: IUPAC condensed, linker removed
# [1] = biological target: Fuc(a1-2)Gal(b1-3)GalNAc(a1-3)[Fuc(a1-2)]Gal(b1-4)GlcNAc
# Procedure, shortened: (§1)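 Negative Z-scores can be read as non-binding. The Z-score is calculated within each array and then averaged across arrays of one protein sequence at different concentrations or buffers and across linkers. Arrays, 3228 in all, were curated from the Consortium for Functional Glycomics database and kept only where the protein sequence was available.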
# [2] = biological target: Fuc(a1-2)Gal(b1-3)GlcNAc(b1-3)[Gal(b1-4)GlcNAc(b1-6)]Gal(b1-4)Glc
# Procedure, shortened: as §1
# [3] = biological target: Fuc(a1-2)Gal(b1-4)[Fuc(a1-3)]GlcNAc(b1-3)GalNAc
# Procedure, shortened: as §1
# [4] = biological target: Fuc(a1-2)[Gal(a1-3)]Gal(b1-4)GlcNAc(b1-3)GalNAc
# Procedure, shortened: as §1
# [5] = biological target: Fuc(a1-2)[GalNAc(a1-3)]Gal(b1-4)GlcNAc(b1-3)GalNAc
# Procedure, shortened: as §1
# [6] = biological target: Fuc(a1-2)[GalNAc(a1-3)]Gal(b1-4)[Fuc(a1-3)]GlcNAc
# Procedure, shortened: as §1
# [7] = biological target: Fuc(a1-3)[Gal(b1-4)]GlcNAc(b1-2)Man(a1-3)[Fuc(a1-3)[Gal(b1-4)]GlcNAc(b1-2)Man(a1-6)]Man(b1-4)GlcNAc(b1-4)[Fuc(a1-6)]GlcNAc
# Procedure, shortened: as §1
# [8] = biological target: Fuc(a1-3)[Gal(b1-4)]GlcNAc(b1-3)Gal(b1-3)[Fuc(a1-4)]GlcNAc
# Procedure, shortened: as §1
# [9] = biological target: Fuc(a1-3)[Gal3S(b1-4)]GlcNAc
# Procedure, shortened: as §1
# Fuc(a1-4)GlcNAc = biological target: Fuc(a1-4)GlcNAc
# Procedure, shortened: as §1
# [10] = biological target: Gal(a1-3)Gal(b1-4)GlcNAc(b1-6)GalNAc
# Procedure, shortened: as §1
# [11] = biological target: Gal(a1-4)Gal(b1-4)GlcNAc(b1-3)Gal(b1-4)Glc
# Procedure, shortened: as §1
# [12] = biological target: Gal(b1-3)GlcNAc(b1-2)Man(a1-3)[Gal(b1-3)GlcNAc(b1-2)Man(a1-6)]Man(b1-4)GlcNAc(b1-4)[Fuc(a1-6)]GlcNAc
# Procedure, shortened: as §1
# [13] = biological target: Gal(b1-3)GlcNAc(b1-2)Man(a1-3)[GlcNAc(b1-4)][Gal(b1-3)GlcNAc(b1-2)Man(a1-6)]Man(b1-4)GlcNAc(b1-4)GlcNAc
# Procedure, shortened: as §1
# [14] = biological target: Gal(b1-3)[Fuc(a1-4)]GlcNAc(b1-6)GalNAc
# Procedure, shortened: as §1
# [15] = biological target: Gal(b1-4)GalNAc(b1-3)[Fuc(a1-2)]Gal(b1-4)GlcNAc
# Procedure, shortened: as §1
# Gal(b1-4)GlcNAc = biological target: Gal(b1-4)GlcNAc
# Procedure, shortened: as §1
# [16] = biological target: Gal(b1-4)GlcNAc(b1-2)[Gal(b1-4)GlcNAc(b1-4)]Man(a1-3)[GlcNAc(b1-4)][Gal(b1-4)GlcNAc(b1-2)[Gal(b1-4)GlcNAc(b1-6)]Man(a1-6)]Man(b1-4)GlcNAc(b1-4)GlcNAc
# Procedure, shortened: as §1
# [17] = biological target: Gal(b1-4)GlcNAc(b1-3)Gal(b1-4)GlcNAc(b1-2)Man(a1-3)[Gal(b1-4)GlcNAc(b1-3)Gal(b1-4)GlcNAc(b1-2)Man(a1-6)]Man(b1-4)GlcNAc(b1-4)[Fuc(a1-6)]GlcNAc
# Procedure, shortened: as §1
# [18] = biological target: Gal(b1-4)GlcNAc(b1-3)Gal(b1-4)GlcNAc(b1-3)Gal(b1-4)GlcNAc(b1-2)Man(a1-3)[Gal(b1-4)GlcNAc(b1-3)Gal(b1-4)GlcNAc(b1-3)Gal(b1-4)GlcNAc(b1-2)Man(a1-6)]Man(b1-4)GlcNAc(b1-4)GlcNAc
# Procedure, shortened: as §1
# [19] = biological target: Gal(b1-4)GlcNAc(b1-3)Gal(b1-4)GlcNAc(b1-6)[Gal(b1-3)]GalNAc
# Procedure, shortened: as §1
# Gal6S(b1-4)Glc = biological target: Gal6S(b1-4)Glc
# Procedure, shortened: as §1
# GalNAc(a1-3)GalNAc = biological target: GalNAc(a1-3)GalNAc
# Procedure, shortened: as §1
# GalNAc(b1-3)Gal = biological target: GalNAc(b1-3)Gal
# Procedure, shortened: as §1
# [20] = biological target: GalNAc(b1-3)Gal(a1-4)Gal(b1-4)GlcNAc(b1-3)Gal(b1-4)Glc
# Procedure, shortened: as §1
# GalNAc6S(b1-4)GlcNAc = biological target: GalNAc6S(b1-4)GlcNAc
# Procedure, shortened: as §1
# GlcA(b1-3)Gal = biological target: GlcA(b1-3)Gal
# Procedure, shortened: as §1
# [21] = biological target: GlcNAc(b1-2)Man(a1-3)[GlcNAc(b1-2)Man(a1-6)]Man(b1-4)GlcNAc(b1-4)[Fuc(a1-6)]GlcNAc
# Procedure, shortened: as §1
# [22] = biological target: GlcNAc(b1-2)Man(a1-3)[GlcNAc(b1-4)][GlcNAc(b1-2)Man(a1-6)]Man(b1-4)GlcNAc(b1-4)[Fuc(a1-6)]GlcNAc
# Procedure, shortened: as §1
# [23] = biological target: GlcNAc(b1-3)Gal(b1-4)GlcNAc
# Procedure, shortened: as §1
# [24] = biological target: GlcNAc(b1-3)Gal(b1-4)GlcNAc(b1-3)Gal(b1-4)GlcNAc(b1-2)Man(a1-3)[GlcNAc(b1-3)Gal(b1-4)GlcNAc(b1-3)Gal(b1-4)GlcNAc(b1-2)Man(a1-6)]Man(b1-4)GlcNAc(b1-4)GlcNAc
# Procedure, shortened: as §1
# [25] = biological target: GlcNAc(b1-3)[GlcNAc(b1-6)]Gal(b1-4)GlcNAc
# Procedure, shortened: as §1
# [26] = biological target: Man(a1-3)[Man(a1-6)]Man(a1-6)[Man(a1-2)Man(a1-3)]Man(b1-4)GlcNAc(b1-4)GlcNAc
# Procedure, shortened: as §1
# Man(b1-4)GlcNAc = biological target: Man(b1-4)GlcNAc
# Procedure, shortened: as §1
# [27] = biological target: Neu5Ac(a2-3)Gal(b1-3)GalNAc
# Procedure, shortened: as §1
# [28] = biological target: Neu5Ac(a2-3)Gal(b1-3)GlcNAc(b1-2)Man
# Procedure, shortened: as §1
# [29] = biological target: Neu5Ac(a2-3)Gal(b1-3)[GlcNAc(b1-6)]GalNAc
# Procedure, shortened: as §1
# Neu5Ac(a2-3)Gal(b1-4)Glc = biological target: Neu5Ac(a2-3)Gal(b1-4)Glc
# Procedure, shortened: as §1
# [30] = biological target: Neu5Ac(a2-3)Gal(b1-4)GlcNAc(b1-2)Man(a1-3)[GlcNAc(b1-4)][Neu5Ac(a2-3)Gal(b1-4)GlcNAc(b1-2)Man(a1-6)]Man(b1-4)GlcNAc(b1-4)GlcNAc
# Procedure, shortened: as §1
# [31] = biological target: Neu5Ac(a2-3)Gal(b1-4)GlcNAc(b1-2)Man(a1-3)[Neu5Ac(a2-3)Gal(b1-4)GlcNAc(b1-2)Man(a1-6)]Man(b1-4)GlcNAc(b1-4)[Fuc(a1-6)]GlcNAc
# Procedure, shortened: as §1
# [32] = biological target: Neu5Ac(a2-3)Gal(b1-4)GlcNAc(b1-3)Gal(b1-4)GlcNAc
# Procedure, shortened: as §1
# [33] = biological target: Neu5Ac(a2-3)Gal(b1-4)GlcNAc(b1-3)Gal(b1-4)GlcNAc(b1-3)Gal(b1-4)GlcNAc(b1-2)Man(a1-3)[Neu5Ac(a2-3)Gal(b1-4)GlcNAc(b1-3)Gal(b1-4)GlcNAc(b1-3)Gal(b1-4)GlcNAc(b1-2)Man(a1-6)]GalNAc
# Procedure, shortened: as §1
# [34] = biological target: Neu5Ac(a2-6)Gal(b1-4)GlcNAc(b1-2)Man
# Procedure, shortened: as §1
# [35] = biological target: Neu5Ac(a2-6)Gal(b1-4)GlcNAc(b1-2)Man(a1-3)[Neu5Ac(a2-6)Gal(b1-4)GlcNAc(b1-2)Man(a1-6)]Man(b1-4)GlcNAc(b1-4)GlcNAc
# Procedure, shortened: as §1
# [36] = biological target: Neu5Ac(a2-6)Gal(b1-4)GlcNAc(b1-2)Man(a1-6)Man(b1-4)GlcNAc(b1-4)GlcNAc
# Procedure, shortened: as §1
# [37] = biological target: Neu5Ac(a2-6)Gal(b1-4)GlcNAc(b1-2)Man(a1-6)[Man(a1-3)]Man(b1-4)GlcNAc(b1-4)GlcNAc
# Procedure, shortened: as §1
# [38] = biological target: Neu5Ac(a2-6)Gal(b1-4)GlcNAc(b1-3)Gal(b1-4)GlcNAc(b1-3)[Neu5Ac(a2-6)Gal(b1-4)GlcNAc(b1-3)Gal(b1-4)GlcNAc(b1-6)]GalNAc
# Procedure, shortened: as §1
# [39] = biological target: Neu5Ac(a2-6)Gal(b1-4)GlcNAc(b1-3)Gal(b1-4)GlcNAc(b1-6)[Gal(b1-3)]GalNAc
# Procedure, shortened: as §1
# [40] = biological target: Neu5Ac(a2-6)Gal(b1-4)GlcNAc6S
# Procedure, shortened: as §1
# [41] = biological target: Neu5Gc(a2-3)Gal(b1-4)GlcNAc(b1-3)Gal(b1-4)GlcNAc(b1-2)Man(a1-3)[Neu5Gc(a2-3)Gal(b1-4)GlcNAc(b1-3)Gal(b1-4)GlcNAc(b1-2)Man(a1-6)]Man(b1-4)GlcNAc(b1-4)GlcNAc
# Procedure, shortened: as §1
binder,measurement,setting,value
B1,glycan array binding signal (z-score),[1],-0.969
same,glycan array binding signal (z-score),[2],-0.355
same,glycan array binding signal (z-score),[3],2.89
same,glycan array binding signal (z-score),[4],6.17
same,glycan array binding signal (z-score),[5],-0.485
same,glycan array binding signal (z-score),[6],3.52
same,glycan array binding signal (z-score),[7],1.71
same,glycan array binding signal (z-score),[8],0.052
same,glycan array binding signal (z-score),[9],-0.101
same,glycan array binding signal (z-score),Fuc(a1-4)GlcNAc,-0.933
same,glycan array binding signal (z-score),[10],-0.284
same,glycan array binding signal (z-score),[11],-0.164
same,glycan array binding signal (z-score),[12],0.716
same,glycan array binding signal (z-score),[13],0.568
same,glycan array binding signal (z-score),[14],3.16
same,glycan array binding signal (z-score),[15],-0.365
same,glycan array binding signal (z-score),Gal(b1-4)GlcNAc,-0.975
same,glycan array binding signal (z-score),[16],-0.468
same,glycan array binding signal (z-score),[17],0.357
same,glycan array binding signal (z-score),[18],3.21
same,glycan array binding signal (z-score),[19],3.67
same,glycan array binding signal (z-score),Gal6S(b1-4)Glc,-0.354
same,glycan array binding signal (z-score),GalNAc(a1-3)GalNAc,-0.445
same,glycan array binding signal (z-score),GalNAc(b1-3)Gal,-0.354
same,glycan array binding signal (z-score),[20],0.127
same,glycan array binding signal (z-score),GalNAc6S(b1-4)GlcNAc,-0.775
same,glycan array binding signal (z-score),GlcA(b1-3)Gal,-0.562
same,glycan array binding signal (z-score),[21],2.85
same,glycan array binding signal (z-score),[22],-0.153
same,glycan array binding signal (z-score),[23],-0.623
same,glycan array binding signal (z-score),[24],1.91
same,glycan array binding signal (z-score),[25],-0.856
same,glycan array binding signal (z-score),[26],4.98
same,glycan array binding signal (z-score),Man(b1-4)GlcNAc,0.002
same,glycan array binding signal (z-score),[27],0.418
same,glycan array binding signal (z-score),[28],3.79
same,glycan array binding signal (z-score),[29],-0.278
same,glycan array binding signal (z-score),Neu5Ac(a2-3)Gal(b1-4)Glc,0.38
same,glycan array binding signal (z-score),[30],-0.228
same,glycan array binding signal (z-score),[31],2.19
same,glycan array binding signal (z-score),[32],-1.1
same,glycan array binding signal (z-score),[33],3.85
same,glycan array binding signal (z-score),[34],0.253
same,glycan array binding signal (z-score),[35],-0.037
same,glycan array binding signal (z-score),[36],-0.51
same,glycan array binding signal (z-score),[37],0.298
same,glycan array binding signal (z-score),[38],3.89
same,glycan array binding signal (z-score),[39],0.761
same,glycan array binding signal (z-score),[40],-0.725
same,glycan array binding signal (z-score),[41],0.473
